Source: PubChem BioAssay (NCATS)
Several values for one entry are separate records, joined by “and”; a condition that tells them apart may be missing. Equal entries are not always repeated. Records with an inconclusive call do not appear. Activity calls are given as the source filed them. Unless noted, the call rests on the fitted dose curve; in most records, active means well fitted curve in the direction sought with a large enough effect; inconclusive means small, poorly fitted or top-dose-only effect, or another doubt; inactive means no such curve, though single readings can be large; an effect the other way counts as inactive or inconclusive.

Tests used:
[1] = Cell Viability - H-4-II-E (AID 543);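 further: cells exposed to compound for 40 hours; on the % scale 0 is the no-effect control and ±100 the full control effect; nearly all actives have a fitted effect of over 35% in size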
How it was run: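 Cells seeded at 1500 per well and rested 5 hr; compounds added; 40 hr incubation at 37 °C; CellTiter-Glo added, 20 min at room temperature; luminescence read. Hill-equation fits gave AC50.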

[2] = Cellular Toxicity (caspase-3) SHSY5Y (AID 657)
How it was run: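 Luminescent Caspase-Glo 3/7 read-out, 1 hr room temperature, follows 16 hours of compound treatment of SH-SY5Y cells at 37 °C. Normalization: DMSO basal, 10 uM staurosporine as 100%; AC50 values from Hill-equation concentration-response fits.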

[3] = Cell Viability - LYMP2-001 (AID 921);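 further: 0% = DMSO only and full inhibition = tetraoctylammonium bromide control wells; nearly all actives have a fitted effect of over 70% in size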
How it was run: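 Cellular ATP loss read by luciferase luminescence after 24 h compound exposure at 37 C in complete medium. LYMP2-001 lymphoblastoid cells, 2500/well; qHTS concentration-response data fitted with Hill equation for AC50.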

[4] = MultiTox-Fluor Cytotoxicity Assay - LYMP1-003 - Live Cells (AID 962);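 further: 0% = DMSO only and full loss = 92 µM tetraoctylammonium bromide; cytotoxic hits lower the live-cell protease signal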
How it was run: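 Acute cytotoxicity is scored as a drop in live-cell protease activity in human lymphoblastoid LYMP1-003 cells after 16 hr compound exposure at 37 C. AC50 values come from Hill-equation modelling of concentration-response data.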

[5] = Cell Viability - LYMP2-004 (AID 966);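 further: plate controls were DMSO only for no effect and tetraoctylammonium bromide control for full effect; nearly all actives have a fitted effect of over 65% in size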
How it was run: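 qHTS cytotoxicity: human lymphoblastoid line, 24 hr compound treatment, 37 C, complete medium. Viability read as cellular ATP via luciferase luminescence; tetraoctylammonium bromide served as positive control.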

[6] = Cell Viability - LYMP2-005 (AID 967);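 further: plate controls were DMSO only for no effect and 92 µM tetraoctylammonium bromide control for full effect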
How it was run: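 LYMP2-005 human lymphoblastoid cells (2500/well) were treated with compounds for 24 h at 37 C. Intracellular ATP was then measured by CellTiter-Glo luminescence after 30 min at room temperature. AC50 values came from Hill-equation fits of qHTS concentration-response data.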

[7] = Cell Viability - LYMP2-013 (AID 970);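 further: 0% = DMSO only and full inhibition = tetraoctylammonium bromide control; nearly all actives have a fitted effect of over 55% in size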
How it was run: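 Cytotoxicity is scored as a concentration-dependent drop in intracellular ATP in human lymphoblastoid cells after 24 hr compound exposure at 37 C. ATP is quantified by luciferase luminescence, and AC50 values come from Hill-equation modeling.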

[8] = Cell Viability - LYMP2-025 (AID 976);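 further: plate controls were DMSO only for no effect and tetraoctylammonium bromide control for full effect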
How it was run: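 Acute cytotoxicity is scored as a concentration-dependent fall in intracellular ATP, measured by luciferase luminescence, in human lymphoblastoid LYMP2-025 cells exposed to compound for 24 hours at 37 C. AC50 values come from standard Hill fits.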

[9] = Cell Viability - LYMP2-007 (AID 979);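 further: cells exposed to compound for 24 h before reading; 0% = DMSO only and the negative end = 92 µM tetraoctylammonium bromide; nearly all actives have a fitted effect of over 60% in size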
How it was run: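 Cells are seeded at 2500 per well and rested 5 hr. Compounds are then added over a concentration series for 24 hr at 37 C. CellTiter-Glo is added for 30 min at room temperature before luminescence reading.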

[10] = Cell Viability - LYMP2-012 (AID 982);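 further: cellular ATP by luciferase luminescence where a drop means cytotoxicity; cells exposed to compound for one day before reading; 0% = DMSO only and full loss = 92 µM tetraoctylammonium bromide; nearly all actives have a fitted effect of over 55% in size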
[11] = Cell Viability - LYMP2-018 (AID 985);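 further: plate controls were DMSO only for no effect and tetraoctylammonium bromide at 92 µM for full effect; nearly all actives have a fitted effect of over 50% in size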
How it was run: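 Seed 2500 lymphoblastoid cells per well, incubate 5 hr at 37 C, add compound and incubate 24 hr at 37 C, add CellTiter-Glo, wait 30 min at room temperature, then read luminescence.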

[12] = Cell Viability - LYMP2-026 (AID 989); further: on the % scale 0 is the no-effect control and ±100 the full control effect; nearly all actives have a fitted effect of over 50% in size
How it was run: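 Cells are seeded at 2500 per well and held 5 hr at 37 C. Compounds are added in concentration series for 24 hr, then CellTiter-Glo reagent is applied and luminescence read.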

[13] = Cell Viability - LYMP1-002 - Assay at 40 hr (AID 994);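 further: 0% = DMSO only and full inhibition = 92 µM tetraoctylammonium bromide; nearly all actives have a fitted effect of over 60% in size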
How it was run: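 Cells are plated at 2500 per well and rested 5 hr at 37 C. Compounds are added and incubated 40 hr at 37 C. CellTiter-Glo reagent is added for 30 min at room temperature before luminescence is read.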

[14] = qHTS assay for small molecule agonists of retinoid X receptor alpha signaling (AID 588544; calls by dose curve); conditions: HEK293T RXRa-UAS-bla, beta-lactamase reporter, 18 h; 530 nm emission
[15] = molecular target: Retinoic acid receptor RXR-alpha (Homo sapiens) (UniProt P19793); test: as above
[16] = qHTS assay for small molecule antagonists of retinoid X receptor alpha signaling (AID 588546; active means well fitted inhibition curve with a large enough effect in the signal ratio, with a control signal flat, not every such curve was filed as active; the % refers to the signal ratio;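 further: cells stimulated with 9-cis-retinoic acid as agonist; on the % scale 0 is the no-effect control and ±100 the full control effect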); conditions: HEK293T RXRa-UAS-bla, beta-lactamase ratio, antagonist mode; measured here: W530 green channel, cytotoxicity proxy
How it was run: (§1)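 Beta-lactamase reporter inhibition, read as CCF4 fluorescence ratio (ex 405, em 460/530 nm) after 2 h at RT. HEK293T UAS-bla cells, 2500/well, were stimulated with 9-cis-RA at 500 or 100 nM final alongside test compound for 18 h at 37 C.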

[17] = molecular target: Retinoic acid receptor RXR-alpha (Homo sapiens) (UniProt P19793); test: as above; conditions: HEK293T RXRa-UAS-bla, beta-lactamase ratio, antagonist mode
How it was run: as §1

[18] = qHTS assay for small molecule agonists of the antioxidant response element (ARE) signaling pathway measured by Nrf2-dependant transcriptional activity (AID 720636; active means well fitted curve in the direction sought with a large enough effect in the repeat runs; an effect the other way counts as inactive or inconclusive; further: % of control where 0% means no effect)
How it was run: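 Nrf2-dependent transcription read as ONE-Glo luciferase signal from ARE-luc HepG2 reporter cells after 16 hr compound treatment at 37 C, 5% CO2, in assay medium with 1% dialyzed FBS.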

[19] = qHTS assay for small molecule antagonists of the retinoid-related orphan receptor gamma (ROR-gamma) signaling pathway - cell viability counter screen (AID 720652; active means well fitted curve in the direction sought with a large enough effect in the repeat runs; an effect the other way counts as inactive or inconclusive;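 further: CHO reporter cells with doxycycline-induced ROR-gamma expression; compound exposure lasted 16 hr before ATP read; on the % scale 0 is the no-effect control and ±100 the full control effect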)
How it was run: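 Steps: seed CHO cells bearing TET-inducible ROR and ROR response element-luciferase; rest 5 hr at 37 C; add compound, then doxycycline; incubate 16 hr; add CellTiter-Glo and read luminescence as ATP-based viability.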

[20] = Cell Viability - SH-SY5Y (AID 544); conditions: SH-SY5Y neuroblastoma cell viability; viability change, negative = cytotoxic: at 92.2 µM (top of the series);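 further: cells exposed to compound for 40 hours; 0% = DMSO alone and -100% = 100 µM tamoxifen; nearly all actives have a fitted effect of over 55% in size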
How it was run: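 Cells were plated at 1500 per well and allowed 5 hr at 37 °C. Compounds were added across a concentration range and incubated 40 hr at 37 °C. CellTiter-Glo was added for 20 min at room temperature before luminescence reading.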

Chain of Retinoic acid receptor RXR-alpha (Homo sapiens) (P19793 whole entry, looked up): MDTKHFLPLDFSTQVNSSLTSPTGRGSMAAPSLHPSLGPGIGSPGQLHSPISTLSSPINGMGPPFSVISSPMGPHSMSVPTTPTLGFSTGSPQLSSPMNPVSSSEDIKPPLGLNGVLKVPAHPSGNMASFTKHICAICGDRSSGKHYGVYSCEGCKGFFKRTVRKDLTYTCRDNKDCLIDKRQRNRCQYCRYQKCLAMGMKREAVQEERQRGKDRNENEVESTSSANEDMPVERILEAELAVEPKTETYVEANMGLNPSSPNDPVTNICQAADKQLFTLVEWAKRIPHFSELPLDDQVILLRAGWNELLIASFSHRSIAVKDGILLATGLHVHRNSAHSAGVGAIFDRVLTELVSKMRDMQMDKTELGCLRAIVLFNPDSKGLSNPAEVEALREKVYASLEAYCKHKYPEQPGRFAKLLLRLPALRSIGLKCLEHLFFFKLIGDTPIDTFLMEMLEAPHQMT

O=[N+]([O-])c1ccc2c3c(cccc13)CC2
-3.8% and -0.996%: max response [16]
20.4% and -8.69%: max response [14]
inactive: Potency [1] | outcome [2] | Potency [3] | outcome [4] | Potency [5] | Potency [6] | Potency [7] | Potency [8] | Potency [9] | Potency [10] | Potency [11] | Potency [12] | Potency [13] | outcome [15] | max response [17] 28.1% and 10.3% | Potency [18] | Potency [19]

ClCC(Cl)Cl
-11.1%: max response [14]
inactive: Potency [1] | Potency [20] | outcome [2] | Potency [3] | outcome [4] | Potency [5] | Potency [6] | Potency [7] | Potency [8] | Potency [9] | Potency [10] | Potency [11] | Potency [12] | Potency [13] | outcome [15] | max response [17] 7.8% | Potency [18] | Potency [19]
2.25%: max response [16]

CCCCOC(C)=O
6.81%: max response [14]
inactive: Potency [1] | Potency [20] | outcome [2] | Potency [3] | outcome [4] | Potency [5] | Potency [6] | Potency [7] | Potency [8] | Potency [9] | Potency [10] | Potency [11] | Potency [12] | Potency [13] | outcome [15] | max response [17] 10.8% | Potency [18] | Potency [19]
-8.9%: max response [16]

Nc1ncc([N+](=O)[O-])s1
0.224%: max response [14]
-7.58%: max response [16]
inactive: Potency [1] | Potency [20] | outcome [2] | Potency [3] | outcome [4] | Potency [6] | Potency [7] | Potency [8] | Potency [9] | Potency [10] | Potency [11] | Potency [12] | Potency [13] | outcome [15] | max response [17] 20% | Potency [18] | Potency [19]

Oc1ccc(Cl)c(Cl)c1
-0.477%: max response [16]
-8.76%: max response [14]
inactive: Potency [1] | Potency [20] | outcome [2] | Potency [3] | outcome [4] | Potency [5] | Potency [6] | Potency [7] | Potency [8] | Potency [9] | Potency [10] | Potency [11] | Potency [12] | Potency [13] | outcome [15] | max response [17] -1% | Potency [18] | Potency [19]

O=S(=O)(Cl)c1ccccc1
inactive: Potency [1] | outcome [4] | Potency [5] | Potency [6] | Potency [7] | Potency [8] | Potency [9] | Potency [10] | Potency [11] | Potency [12] | Potency [13] | outcome [15] | max response [17] -0.573% and -10.4% | Potency [18] | Potency [19]
-12.3%: max response [14]
25.3% and -4.13%: max response [16]
active: viability change, negative = cytotoxic [20] -100%

C=CCBr
inactive: Potency [1] | Potency [20] | outcome [2] | Potency [3] | outcome [4] | Potency [5] | Potency [6] | Potency [7] | Potency [8] | Potency [9] | Potency [10] | Potency [11] | Potency [12] | Potency [13] | outcome [15] | max response [17] 13.2% | Potency [18] | Potency [19]
-11.7%: max response [14]
-4.43%: max response [16]
